Bioassay records deposited in PubChem BioAssay by National Center for Advancing Translational Sciences (NCATS).
CCT modulator: High-Throughput Screening for Modulators of Cytosolic Chaperonin Activity | purified chaperonin ATPase assay, HTRF ADP detection, 30 min | activity change, % (no concentration beside the values), hits read low | 360,000 compounds, 0.3% hits; in the data active means activity change below about -30%; further: on the % scale 0 is the no-effect control and ±100 the full control effect
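Nucleotide hydrolysis assay: TRiC at 20–40 nM final (set by batch activity) with 10 uM ATP, 30 min at 37 °C, in presence of 76 uM compound. Detection by competitive ADP HTRF, 30 min ambient.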
Anesthetic bind: qHTS Assay for Identification of Novel General Anesthetics; apoferritin/1-aminoanthracene competitive binding, fluorescence; 350,000 compounds, 0.074% hits; Ferritin light chain (Equus caballus), P02791; Potency, µM (titrated, usually from 77.5 µM), for the others: at the highest dose activity change, negative = displacement, most hits filed as inhibitors; further: potency means the concentration at half of the fitted maximal effect; on the % scale 0 is the no-effect control and ±100 the full control effect; nearly all actives have a fitted effect of over 20% in size
Target sequence (P02791 2-175 limits assumed): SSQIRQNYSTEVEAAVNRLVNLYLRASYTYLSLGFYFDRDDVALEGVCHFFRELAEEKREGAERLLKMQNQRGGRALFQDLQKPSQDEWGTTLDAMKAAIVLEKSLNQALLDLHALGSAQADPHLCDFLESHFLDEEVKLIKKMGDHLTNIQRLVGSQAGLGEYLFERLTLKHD
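Concentration-response curves derived by four-parameter Hill fitting of normalized fluorescence, where compounds displaced 1-AMA from 10 uM horse apoferritin following a brief 10 min room-temperature incubation; propofol titration acted as positive control.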
ERG-DNA inh: qHTS for Small Molecule Inhibitors of the ERG Ets/DNA interaction. Potency, µM (highest dose often 76.9 µM), inactives show at the highest dose FP activity, negative = inhibition, most hits filed as inhibitors. AID 624246, 2012. fluorescence polarization, His-ERG Ets domain / labelled DNA. 370,000 compounds, 0.028% hits; active means well fitted inhibition curve with a large enough effect in the polarisation, with a control signal flat; inconclusive means small, poorly fitted or top-dose-only effect, or effect the other way, or a change in a side signal; inactive means no such curve, though single readings can be large or run the other way; the % refers to the polarisation;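 further: polarization taken with two DNA probes labelled with fluorescein and Texas red; potency means the concentration at half of the fitted maximal effect; % of control where 0% means no effect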
Target sequence (P11308 whole entry, looked up, the tested form may be a part): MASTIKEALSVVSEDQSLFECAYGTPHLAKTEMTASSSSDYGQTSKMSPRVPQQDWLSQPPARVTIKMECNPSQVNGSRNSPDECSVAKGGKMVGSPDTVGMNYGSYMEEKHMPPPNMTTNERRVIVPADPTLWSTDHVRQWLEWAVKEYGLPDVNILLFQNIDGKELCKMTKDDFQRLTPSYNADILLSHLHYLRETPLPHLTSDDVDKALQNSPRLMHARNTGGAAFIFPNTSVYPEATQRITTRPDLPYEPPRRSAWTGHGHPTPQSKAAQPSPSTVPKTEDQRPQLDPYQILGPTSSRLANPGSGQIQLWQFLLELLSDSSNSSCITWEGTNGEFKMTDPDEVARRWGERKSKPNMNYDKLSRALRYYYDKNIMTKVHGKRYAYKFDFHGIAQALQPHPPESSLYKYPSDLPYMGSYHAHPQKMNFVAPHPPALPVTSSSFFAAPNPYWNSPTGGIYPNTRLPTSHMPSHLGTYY
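His-tagged ERG Ets domain (1 uM in the protein solution; 300mM KCl, 50mM Tris-HCl, 1mM EDTA, 1mM DTT, pH 7.5) received compound, then a probe mix of 5 nM fluorescein-DNA and 100nM Texas-615-DNA. Fluorescence polarization was read for both dyes.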
MmCpn inh: Inhibitors of TCP-1 ring complex (TRiC) of Methanococcus maripaludis (MmCpn): qHTS; Potency, µM (doses to about 76.9 µM), for the others: top-dose activity, negative = inhibition, hits mostly inhibitors; AID 504842, 2011; 330,000 compounds, 0.031% hits; purified Mm-Cpn ATPase, ADP Transcreener TR-FRET; further: potency means the concentration at half of the fitted maximal effect; on the % scale 0 is the no-effect control and ±100 the full control effect; nearly all actives have a fitted effect of over 80% in size
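TR-FRET (320 nm excitation; 590 and 665 nm emission) reports ADP made from 10 uM ATP by 25 nM enzyme; compounds were preincubated 10 min, reaction run 30 min, both at 37°C.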
* marks the source's active call; other numbers are inactive results; ? = inconclusive; . = no result given; [ ] = remark or other dose. Sampled rows, rich in hits. Any-hit rate of the full collection: about 0.39%. Unless noted, the call rests on the fitted dose curve; in most records, active means well fitted curve in the direction sought with a large enough effect; inconclusive means small, poorly fitted or top-dose-only effect, or another doubt; inactive means no such curve, though single readings can be large; an effect the other way counts as inactive or inconclusive.

SMILES | CCT modulator | Anesthetic bind | ERG-DNA inh | MmCpn inh
COc1ccc(OC)c(-n2c(SCC(=O)Nc3cccc(S(N)(=O)=O)c3)nc3ccccc3c2=O)c1 | -39.9* | -0.5% | 4.8% | -6.9%
Cc1nc2cc(NC(=O)c3ccc(N4C(=O)CCC4=O)cc3)ccc2s1 | -75.8* | -0.8% | 10.7% | 0.9%
COc1cc(/C=N/n2cnnc2)ccc1OS(=O)(=O)c1ccccc1[N+](=O)[O-] | -0.4 | -6.5% | 6.9% | -1.4%
COc1ccc(-c2cc(C)nc(SCC(=O)c3cccc([N+](=O)[O-])c3)n2)cc1 | -46.1* | -9.9% | -5.3% | -7.6%
CCCCN(CCCC)CCNC(=O)c1cn(CC)c2ccc(S(=O)(=O)N3CCCC3)cc2c1=O | -81.6* | -4.5% | 3.7% | -5.7%
O=C(OCc1nnc(-c2ccccc2)o1)c1cn(-c2ccccc2)nc1-c1ccccc1 | 0.4 | 10.7% | -3.6% | -6.8%
CC[C@H](C)N | . | -2.6% | . | .
CNc1nc(Cl)nc2c1ncn2CC(COC(=O)C(C)(C)C)COC(=O)C(C)(C)C | . | -3.8% | . | .
CCOc1ccccc1NC(=O)CNC(=O)CNC(=O)Cc1ccccc1 | -1.8 | -4.0% | 5.0% | 1.4%
COC(=O)c1ccc(C2Nc3c(C)cc(C)cc3C3C=CCC32)cc1 (configuration not stated) | . | ? | -3.1% | .
Cc1ccc(OCCn2c(-c3ccc(Br)cc3)nc3ccccc3c2=O)cc1C | . | -5.9% | 0.1% | .
COC(=O)c1sccc1NC(=S)N1CCCCC1 | -2.7 | 39.8µM* | 1.8% | -2.4%
CCc1nnc(NC(=O)CSc2nnc(-c3ccccc3O)o2)s1 | -55.8* | -11.3% | 4.6% | 2.2%
Cc1ccccc1-n1nc2c(c1NC(=O)C(C)(C)C)CS(=O)(=O)C2 | -43.0* | -6.9% | -2.7% | 2.4%
CN(C)c1ccc(-c2cc(C3C4C=CCCC4(C)C(=O)N3Cc3ccccc3)ccc2F)cc1 (configuration not stated) | . | 29.3% | . | .
COc1cc(CNc2ccc(O)cc2)cc(Br)c1OCc1ccccc1 | -0.9 | ? | 39.8µM* | -4.4%
Cc1ccccc1-n1nc2c(c1NC(=O)C(C)C)CS(=O)(=O)C2 | -0.4 | 5.9% | 15.3% | -0.5%
NC(=O)C1CCN(c2nc(-c3cccc4ccccc34)cs2)CC1 | . | . | . | -4.5%
O=C(CSc1ccc(Cl)cc1)c1ccco1 | -1.2 | ? | 0.4% | -17.2%
CC(C)N(C(=O)Cn1c(-c2ccccc2Cl)nc2ccccc21)c1ccccc1 | -54.9* | -11.8% | . | 1.9%
CCN1C(=O)[C@@H]2[C@H]3C(=CC[C@H]2C1=O)C(=O)[C@H]1OC1[C@H]3O (some centres not stated) | . | 4.3%[15.3 µM] | . | .
O=C(NCCn1cc(SCC(=O)N2CCOCC2)c2ccccc21)c1ccccc1 | -1.2 | -1.1% | -7.9% | 2.6%
COc1cccc(N2CCN(C(=O)CCc3nnc4ccc(N5CCCC5)nn34)CC2)c1 | -41.7* | -18.0% | 10.4% | -9.4%
O=C(NCc1ccccc1F)c1cccs1 | -36.6* | ? | -7.9% | -0.5%
CCc1ccc(CNCc2c(C(=O)O)n(Cc3cccc(F)c3)c3cc(OC)ccc23)cc1 | . | -11.1% | 0.6% | .
SMILES | CCT modulator | Anesthetic bind | ERG-DNA inh | MmCpn inh
CCc1nnc(NC(=O)CSc2nccn2-c2ccccc2)s1 | -38.4* | -2.7% | -2.1% | 4.5%
Cn1c(=O)c([N+](=O)[O-])c(NCc2ccccc2)c2ccccc21 | -55.9* | -8.7% | -5.0% | -4.7%
O=C(CSCc1ccc(Cl)cc1)N/N=C/c1ccc(OCC(=O)Nc2ccccc2)cc1 | -53.4* | 8.3% | 3.8% | -2.1%
CCOC(=O)C1=C(C)NC(=S)NC1c1cc(C)sc1C (configuration not stated) | -2.0 | -23.0% | 6.1% | -2.5%
CC/C=C/C(=O)N1CC2(CC(c3cccc(NC(=O)CC(c4ccccc4)c4ccccc4)c3)=NO2)C[C@@H]1C(N)=O (some centres not stated) | -33.2* | -16.2% | 20.0% | 1.8%
CN1CCN(C(=O)/C(=C/c2cn(S(=O)(=O)N(C)C)c3ccccc23)NC(=O)c2ccccc2)CC1 | -39.3* | -5.4% | -7.5% | 1.7%
O/N=C(\c1ccc(Cl)cc1Cl)c1ncc(C(F)(F)F)cc1Cl | -3.6 | 17.8µM* | -4.8% | 0.2%
COC(=O)C1CCN(c2nc3ccccc3nc2C(C#N)C(=O)OCC(C)C)CC1 (configuration not stated) | -40.0* | -10.8% | -5.3% | -0.4%
COc1ccc(NC(=O)CCNS(=O)(=O)c2cccc3nsnc23)cc1Cl | . | -9.7% | 7.4% | .
NC(=O)C1CCN(c2nc(-c3ccccc3)cs2)CC1 | . | . | . | -2.5%
COc1ccc(S(=O)(=O)NCc2ccc3c(c2)cc(C)n3C)cc1 | -0.4 | -23.9% | 35.5µM* | -29.1%
CC(C)COc1ccc(C(=O)Nc2cc(-c3ccccc3)no2)cc1 | . | 4.5% | -3.2% | .
Cc1cc2cc(CNC(=O)c3ccc(S(=O)(=O)N4CCCC4)cc3)ccc2n1C | -0.1 | ? | ? | ?
Cc1c(C(=O)Nc2ccc(S(=O)(=O)Nc3ncccn3)cc2)oc2ccc(Cl)cc12 | -34.3* | -16.8% | 1.6% | 0.9%
Cc1ccc(Cl)cc1NC(=O)N1CCC(CN2CCCCCC2)CC1 | . | -15.3% | 0.5% | .
COc1cccc(-n2c(SCC(=O)Nc3cc(C)on3)nc3ccccc3c2=O)c1 | 0.0 | -16.1% | -16.4% | 1.0%
CCC(NS(=O)(=O)c1cnn(CC)c1)c1ccccc1 (configuration not stated) | -3.1 | -9.0% | 1.6% | 3.8%
CC1=C(C(=O)N(C)C)CC(CC(=O)NC(c2ccccc2)c2ccccc2)C(=O)N1Cc1ccc(F)cc1 (configuration not stated) | -0.7 | . | . | .
Cc1ccc(CNC(=O)C2CCCN(C(=O)Nc3ccc(F)cc3)C2)cc1 (configuration not stated) | 0.7 | -1.3% | -1.9% | 1.8%
O=C1N(Cc2cccnc2)C[C@@H]2C[C@@H](c3cccc(OC4CCCC4)c3)N3CCC[C@@]123 | -50.9* | -15.3% | 4.6% | -0.4%
CN(CC(=O)Nc1ccccc1Cl)C(=O)c1cc(C2CC2)nn1-c1ccccc1 | -30.9* | . | 10.8% | 0.8%
